About 83,000 compounds went through this panel and 20% of them were active in at least one assay; those are over-represented in the sample as a whole.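 Percent growth is the endpoint: 0 to 100 indicates growth inhibition (40 means 60% inhibition), 0 means no net growth, and negative values indicate cell death.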 Values without a mark were called inactive. The source made the active and inactive calls. The calls were made as follows: active = growth percent below 10; inactive = the rest.

For this test, the system named is HT29 colon. The test can be described thus: NCI-60 one-dose screen, 48 h (100 = growth as untreated, 0 = no growth, -100 = all killed). The conditions noted are these: 10 µM unless noted.
As to `COc1cc(C(=O)c2c(N)ncn2-c2ccccc2)cc(OC)c1OC`, the growth is 93.7%.
The result for `CCn1c2ccc(O)cc2c2c(C)c3c[n+](C(C)C)ccc3c(C)c21` reads 54.8%.
Turning to `Cc1cc2nc(-c3c(-c4ccc(F)cc4)nc4sccn34)[nH]c2cc1C`, the growth is 96.3%.
The result for `Oc1c(I)cc(-c2nc3ccccc3s2)cc1CN(Cc1ccccn1)Cc1ccccn1` reads 21.3%.
The result for `CC(C)(CO)N(CCO)CCO` reads 98.6%.
The result for `CC1(C)CC[C@]2(C(=O)N3CCOCC3)CC[C@]3(C)C(=CC[C@@H]4[C@@]5(C)C/C(=C/c6ccncc6)C(=O)C(C)(C)[C@@H]5CC[C@]43C)[C@@H]2C1` reads 5.31% (active); that for `Cc1cccc(NC(=O)CSc2nc3ccc([N+](=O)[O-])cc3[nH]2)c1`, 90.4%; that for `COc1ccc(-c2oc(=O)ccc2-c2cc(OC)c(OC)c(OC)c2)cc1O`, 3.93% (active).
Turning to `O=C(O)c1cccc(N/C=C/C(=O)c2cc3cc(Br)ccc3oc2=O)c1`, the growth is 108%.
For `CC[C@H](C)[C@H](NC(=O)[C@H](CCCNC(=N)N)NC(=O)[C@H](Cc1c[nH]c2ccccc12)NC(=O)[C@@H](NC(=O)[C@H](CCCCN)NC(=O)[C@H](CCCCN)NC(=O)[C@@H](NC(=O)[C@@H](NC(=O)[C@@H](NC(=O)[C@H](CCCCN)NC(=O)[C@H](Cc1ccccc1)NC(=O)[C@H](CCCCN)NC(=O)[C@H](CCCCN)NC(=O)[C@H](Cc1ccccc1)NC(=O)[C@@H](NC(=O)[C@@H](N)CCCCN)[C@@H](C)CC)[C@@H](C)O)[C@@H](C)CC)[C@@H](C)CC)C(C)C)C(=O)N[C@@H](Cc1ccccc1)C(=O)NCC(=O)N[C@@H](CCCNC(=N)N)C(=O)N[C@@H](Cc1ccccc1)C(N)=O`, the growth was -35.7% (active).
For the compound `CCOC(=O)c1c(C)nc2c(c1N)CC(=O)N2Cc1cc(OC)c(OC)c(OC)c1`, the growth was 8.37% (active).
With `Cc1c(Cl)cccc1C(=O)Nc1nc2c(s1)CN(C(=O)Nc1cccc(C(F)(F)F)c1)CC2`, the growth is 1.39% (active).
The result for `COc1cc2nc(Nc3cccc(F)c3)nc(Nc3cc(C)[nH]n3)c2cc1OC` reads -54.9% [20 µM] (active); that for `CCC(CC)(N(CC(=O)O)CC(=O)O)C(CC)(CC)N(CC(=O)O)CC(=O)O`, 89.9%.
The result for `O=C(O)c1cn(C2CC2)c2cc(N3CCN(C(=O)N/N=C/c4ccccc4)CC3)c(F)cc2c1=O` reads 96.9%.
The result for `COc1ncc2cc1NS(=O)(=O)c1cccc(c1)C(=O)NCC1=CC=C(S1)c1ncnc3c1SC2=C3C` reads 4.55% (active); that for `CCOC(=O)c1c(-c2ccc(Cl)cc2)c(C#N)c2c(C#N)c(N)nn2c1N`, 49.7%.
For `O=C(/C=C/c1cccc(Cl)c1)c1cccc(OCCCCOc2cccc(C(=O)/C=C/c3cccc(Cl)c3)c2)c1`, the growth is 76.1%.
The result for `NC(CSC(c1ccccc1)(c1ccccc1)c1ccc2c(c1)OCO2)C(=O)O` (stereo not given) reads -5.15% (active); that for `O=C1NC(=O)c2c1c1c3ccccc3[nH]c1c1oc3ccc(F)cc3c21`, 81.9%; that for `O=c1ccc2nc(C(F)(F)F)nn(-c3ccccc3)c-2c1`, -64.3% (active).
The result for `CCNc1nc(-c2ccc(F)cc2)c(C#N)c(=O)n1C` reads 57.2%; that for `Clc1nccc2c(-c3csc(-c4c[nH]c5ccccc45)n3)c[nH]c12`, 23.6%.
Consider `C=C(C)[C@@H]1CC[C@]2(CO)CC[C@]3(C)[C@H](CC[C@@H]4[C@@]5(C)CCC(NCCc6ccc(O)cc6)C(C)(C)[C@@H]5CC[C@]43C)[C@@H]12` (stereo not given in full), for which the growth was -87.9% (active).
The result for `CCCCCCCCCCCCCCCCOC(=O)c1c(C)[nH]c(/C=C2\N=C(c3ccc[nH]3)C=C2OC)c1C` reads 13.6%; that for `COc1ccc(-c2ccc(-c3ccc(C(=N)N)cn3)s2)cc1`, 16.1%; that for `COc1cc(-c2nc(SCCC(C)C)nc(N3CCOCC3)c2C#N)cc(OC)c1OC`, 19.2%.
The result for `Cc1cc2oc(=O)cc(CP(=O)(O)O)c2cc1O` reads 106%; that for `O=C1/C=C/[C@@H](O)[C@@H]2C[C@@H](O)C[C@H]2/C=C/CCC[C@H](CCOCc2ccccc2)O1`, -23.2% (active); that for `O[C@@H](c1cc(C(F)(F)F)nc2c(C(F)(F)F)cccc12)[C@H]1CCCCN1`, 53.8%.
The result for `O=C1CCCc2nc3sc4c(=O)n(-c5ccccc5Cl)nnc4c3cc21` reads 77.5%.
As for `O=C(CCC(=O)c1nc2ncccc2[nH]1)NN1C(=O)CSC1c1ccc(Cl)cc1` (stereo not given), the growth is 95.5%.
For `Cc1[nH]c(C(=O)Nc2cccc(OC3CCNCC3)c2)c(Cl)c1Cl`, the growth was -36.2% (active).
The result for `CCOC(=O)C(=Cc1cccc(C#N)c1)C(=O)OCC` reads 20%; that for `C=CCn1c(SCC(=O)Nc2ccc(C(=O)/C=C/c3ccc(OC)cc3)cc2)nnc1-c1ccccc1`, 85.3%.
The result for `COc1ccc(/C=C/C(=O)c2cc3c(N)c(C(=O)Nc4ccccc4C)sc3nc2C)cc1` reads -27.6% (active); that for `O=C1NC(=O)c2c1c1c3ccccc3[nH]c1c1oc3cc(Br)ccc3c21`, 76.9%; that for `CS(=O)(=O)Cc1cnc(C2OCCO2)s1`, 91.1%.
With `COc1ccc(C2=Nc3c(N)ncnc3NC(c3cccc(Nc4ccnc5cc(C(F)(F)F)ccc45)c3)C2)cc1` (stereo not given), the growth was 42.6%.
The result for `NS(=O)(=O)c1ccc(N/C=C/C(=O)c2cc3ccccc3oc2=O)cc1` reads 108%.

The values are drawn from PubChem BioAssay (NCI).
